Screening data: PubChem BioAssay, several laboratories
GAA850 FXN act = activators of GAA850 frataxin (FXN) promoter. HEK293 lucGAA850 FXN promoter luciferase reporter, 24 h; percent of 10 µM SAHA response. activation, % at 6 µM. 0.56% of 360,000 active. AID 540364;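 active means activation above the average of all compounds screened plus 3 SD, cutoff fixed separately per campaign, cut at about 7.5% in these data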
MITF TRPM1 HTS = MITF TRPM1 promoter activation in melanoma cells; SK-MEL-5 TRPM1-promoter luciferase, 24 h; % of positive control, neutral wells = 0; activation, % at 12.5 µM; 0.75% of 300,000 active; AID 588334;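 active means mean activation of at least 80% with every replicate also reaching 80%; inconclusive means mean reaches 80% but some replicate falls short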
Wnt bcat act = activates Wnt/beta-catenin signaling in a reporter cell assay; activator, plate reader; activation, % at 9.35 µM; 1.2% of 300,000 active; AID 743398; in the data active means activation above about 30%, passing the limit was not always enough; inconclusive means no clear call, values can overlap the other calls
C2C12 statin = suppression of simvastatin myotoxicity. C2C12 myotubes + simvastatin, ATP luminescence, 48 h; scaled: DMSO 0, geranylgeraniol control 100. AID 602340. rescue of ATP level, % at 7.49 µM. 0.78% of 330,000 active;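 active means mean ATP rescue above about 67%, or every replicate alone reaching that limit, limit read from the data, passing the limit was not always enough; inconclusive means no clear call, values can overlap the other calls; inactive means mean under the limit and some replicate under it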;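 further: myotubes were challenged with 10 µM simvastatin during compound exposure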
esBAF inh = blocks esBAF chromatin remodeling in mouse ES cells; Bmi1-luciferase knock-in reporter, 24 h; 100% = twice the neutral-well signal; reporter increase, % at 12.5 µM; 2% of 350,000 active; AID 602393; in the data active means activation above about 40%; inconclusive means no clear call, values can overlap the other calls;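 further: a rise in the Bmi1 reporter signal indicates esBAF inhibition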
Hits are given with their value; – = inactive; ? = inconclusive; · = not tested or not shown. An excerpt weighted towards active compounds, which were near 3.3% of everything screened.

SMILES	GAA850 FXN act	MITF TRPM1 HTS	Wnt bcat act	C2C12 statin	esBAF inh
C[C@H](CO)N1C[C@H](C)[C@@H](CN(C)Cc2ccc(Cl)c(Cl)c2)OCc2cn(nn2)CCCC1=O	·	·	·	–	–
CN(C)c1ccc(NC(=O)c2sc(SCC(=O)Nc3ccc(Br)cc3)nc2N)cc1	–	–	·	·	·
Cc1cc(NC(=O)Nc2ccc(Cl)cc2)no1	–	–	–	–	47
O=C1c2ccccc2C(=O)N1CCCN1C(=O)c2ccccc2C1=O	–	–	–	–	–
CCCOc1ccc(OCCSc2nnc(N)s2)cc1	–	–	·	–	53
CCCCCCC#Cc1ccc2c(c1)COc1c3ccccc3nn1-2	–	84	–	–	–
Cn1cnc(S(=O)(=O)N[C@@H]2CC[C@@H](CC(=O)N3CCN(c4ccccc4)CC3)O[C@@H]2CO)c1	·	·	·	–	–
Cc1cc(N2CCC(C(=O)NC3CC3)CC2)nc(-c2ccccc2)n1	–	·	·	·	–
CN(C)c1ccc(NC(=O)Nc2cccc(Cl)c2)cc1	–	–	·	–	54
CC(=O)N1[C@H](C(=O)N2CCc3ccccc3C2)[C@@H](CO)[C@@H]2Cn3c(ccc(-c4cccnc4)c3=O)[C@@H]21	·	·	·	–	–
COc1ccc(N(C(=O)Cn2nnc3ccccc32)C(C(=O)NCc2ccco2)c2cccnc2)cc1 (stereo not given)	–	·	–	81	–
CC(=O)OC12CC3CC(C1)C(=NO)C(C3)C2	–	–	·	94	–
Cc1ccccc1-c1nc2cc(Cl)ccc2o1	–	?	38	·	·
O=c1c2cccc(Cl)c2nc2n1Cc1ccccc1-2	–	·	39	·	·
Cc1nc2sc(-c3ccccc3)cc2c(=O)n1-n1cccc1	–	102	·	–	48
CCc1ccc2[nH]c(=O)c(CN(Cc3ccccc3OC)Cc3nnnn3Cc3ccco3)cc2c1	–	–	·	100	–
CCCN1CCN(CCCNC(=O)c2ccc3nc(N4CCC(C)CC4)sc3c2)CC1	–	·	–	–	55
CC(C)c1nnc(NC(=O)c2cccc(NC(=O)C(F)(F)F)c2)s1	–	–	35	·	·
O=c1c2ccccc2oc2ccc(Oc3ccccc3)cc12	–	?	54	–	–
Fc1cc(Br)ccc1COc1ccc(-c2nnco2)cc1	–	119	–	–	55
C=CCN=C1SC(C)C(=O)N1S(=O)(=O)c1ccccc1 (stereo not given)	–	–	–	109	–
O=C(c1cccs1)N1CCN=C1SCc1ccc(F)cc1	–	–	37	·	·
CC(C)OCC(O)CN (stereo not given)	–	–	–	97	–
N/C(=N\OC(=O)c1ccccc1Cl)c1cccc([N+](=O)[O-])c1	–	·	–	–	–
CCCc1nnc(NC(=O)Cn2c(=O)oc3ccccc32)s1	–	–	–	·	–
SMILES	GAA850 FXN act	MITF TRPM1 HTS	Wnt bcat act	C2C12 statin	esBAF inh
O/N=C(\Cc1cscn1)c1ccc(O)cc1O	–	–	–	–	49
CO[C@@H]1CN(C)C(=O)c2cc(NC(=O)Nc3ccccc3)ccc2OC[C@@H](C)NC[C@@H]1C	·	·	·	–	–
CCCNC(=O)N[C@@H]1C=C[C@@H](CC(=O)NCCc2ccccc2)O[C@H]1CO	·	·	·	–	–
O=C(C[C@H]1C=C[C@H](NC(=O)Nc2ccc(F)cc2)[C@@H](CO)O1)NCc1cccc(F)c1	·	·	·	–	–
CC(C)c1cc2cc3ccc(=O)oc3cc2o1	–	94	–	–	52
CCOc1ccc(NC(=O)Nc2ccc(Br)cn2)cc1	–	?	·	·	·
Cn1cccc1-c1cc(C(=O)N/N=C/c2ccc(F)cc2)[nH]n1	–	–	–	–	–
COc1ccc(S(=O)(=O)Nc2ccc3c(c2)CC(=O)N([C@H](C)CO)C[C@H](C)[C@@H](CN(C)S(=O)(=O)c2ccc(C)cc2)O3)cc1	·	·	·	?	–
C[C@@H]1CCCCO[C@H](CN(C)C(=O)c2ccccc2)[C@@H](C)CN([C@@H](C)CO)C(=O)c2cc(NC(=O)Nc3ccc(F)cc3)ccc2O1	·	·	·	·	–
Cc1ccc2[nH]c(=O)c(-c3nc4cc(C)ccn4c3NCc3ccco3)cc2c1	–	–	·	–	69
Cc1ccc(NCc2ccco2)cc1C	–	–	–	·	·
CCOC(=O)/C(C#N)=C(C)/C=C1\Sc2ccccc2N1CC	–	–	–	–	67
CCSc1nnc([C@H](Cc2ccccc2)NC(=O)OC(C)(C)C)o1	–	–	·	–	–
CCOC(=O)c1ccc(Nc2ncnc3ccccc23)cc1	–	–	–	–	–
Cc1cc(C(=O)N2CCN(Cc3ccc4c(c3)OCO4)CC2)cs1	–	–	–	92	–
COc1cccc(/C=C2\SC(N3CCCC(C)C3)=NC2=O)c1OC (stereo not given)	–	–	–	–	73
Cc1ccc(C(=O)OC(C)C(=O)Nc2ccc3c(c2)OCO3)c(O)c1 (stereo not given)	–	–	–	–	50
C[C@H](CO)N1C[C@H](C)[C@H](CN(C)Cc2ccc(C(=O)O)cc2)OCCCC[C@H](C)Oc2ccc(NC(=O)CCCN(C)C)cc2C1=O	·	·	·	·	–
Cc1ccc(OCC(=O)Nc2ccc3c(c2)OCO3)c(C)c1	–	89	–	·	·
Cc1ccc(NC(=O)CN2CCCC2c2cccn2C)c(Br)c1 (stereo not given)	–	109	–	–	–
CCN(CC)c1ncnc2c1cnn2Cc1ccc(C)cc1	–	–	–	–	–
O=C(Nc1ccc2c(c1)OCCO2)c1oc2ccccc2c1NC(=O)C1CC1	–	–	–	·	·
C=CCn1c(C)nc2c(sc3nc4c(cc32)COC(C)(C)C4)c1=O	–	–	46	·	·
CCCCn1c(NC(=O)c2ccccc2)nc2ccccc21	–	–	–	–	–
O=C(C=Cc1ccccc1O)c1ccccc1O	–	–	–	–	63
SMILES	GAA850 FXN act	MITF TRPM1 HTS	Wnt bcat act	C2C12 statin	esBAF inh
CCN(CC(=O)Nc1ccc2c(c1)OCCO2)C(=O)COc1cc(C)ccc1Cl	–	–	–	–	–
COc1ccccc1OCCNC(=O)c1ccc(C(C)(C)C)cc1	–	·	–	·	·
O=c1[nH]cnc2nc(-c3ccccc3)c(-c3ccccc3)nc12	–	–	–	–	–
Cc1n[nH]c(=O)nc1NCc1ccco1	–	–	·	–	–
O=C(c1cc2c(s1)-c1ccccc1OC2)N1CCc2ccccc2C1	–	–	–	–	–
COC(=O)c1cccc(N2C(=O)c3ccccc3S2(=O)=O)c1	–	–	–	·	·
COCCNC(=O)C[C@@H]1C[C@@H]2c3cc(NC(=O)COC)ccc3O[C@@H]2[C@@H](CO)O1	·	·	·	–	–
C=CCn1cccc(C(=O)Nc2ccc(C)cc2)c1=O	–	·	–	–	–
CO[C@H]1CN(C)C(=O)c2cc(NC(=O)Nc3ccc4c(c3)OCO4)ccc2OC[C@@H](C)NC[C@H]1C	·	·	·	–	51
CCOC(=O)N1CCN(c2c(NCc3cccs3)c(=O)c2=O)CC1	–	–	–	·	–
COc1ccc(S(=O)(=O)Nc2ccc3c(c2)C(=O)N([C@H](C)CO)C[C@@H](C)[C@@H](CN(C)C(=O)Cc2ccccc2)OCCCC[C@H](C)O3)cc1	·	·	·	·	–
Cc1ccc2c(Cl)c(C(=O)Nc3ccc4c(c3)OCO4)sc2c1	–	98.9	·	·	·
C[C@H](C(=O)N(C)C[C@@H]1OCc2ccccc2-c2ccccc2C(=O)N([C@@H](C)CO)C[C@H]1C)c1ccccc1	·	·	·	·	–
